Compounds without any hit were thinned out: in the full panel of roughly 83,000, 20% have a hit.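 Assay: single dose, 48 h. Readout: percent growth (0 = no net growth; negative = cell death). Active: <10.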 A number with no mark means an inactive call. The source made the active and inactive calls.
Assays:
Assay in all cases: NCI-60 one-dose screen, 48 h (100 = growth as untreated, 0 = no growth, -100 = all killed)
Settings in all cases: 10 µM unless noted
NCI-H23 lung = tested on: NCI-H23 lung
NCI-H322M lung = tested on: NCI-H322M lung
HOP-62 NSCLC = tested on: HOP-62 NSCLC
NCI-H460 lung = tested on: NCI-H460 lung
HOP-92 NSCLC = tested on: HOP-92 NSCLC
NCI-H522 lung = tested on: NCI-H522 lung
A549/ATCC NSCLC = tested on: A549/ATCC NSCLC
786-0 renal = tested on: 786-0 renal
COLO 205 colon = tested on: COLO 205 colon
DU-145 prostate = tested on: DU-145 prostate
K-562 leukemia = tested on: K-562 leukemia
MALME-3M melanoma = tested on: MALME-3M melanoma
MDA-MB-231 breast = tested on: MDA-MB-231 breast
RXF 393 renal = tested on: RXF 393 renal
SF-268 CNS = tested on: SF-268 CNS
SF-295 CNS = tested on: SF-295 CNS
SF-539 CNS = tested on: SF-539 CNS
UACC-257 melanoma = tested on: UACC-257 melanoma
M14 melanoma = tested on: M14 melanoma

Compound | growth (NCI-H23 lung) | growth (NCI-H322M lung) | growth (HOP-62 NSCLC) | growth (NCI-H460 lung) | growth (HOP-92 NSCLC) | growth (NCI-H522 lung) | growth (A549/ATCC NSCLC) | growth (786-0 renal) | growth (COLO 205 colon) | growth (DU-145 prostate) | growth (K-562 leukemia) | growth (MALME-3M melanoma) | growth (MDA-MB-231 breast) | growth (RXF 393 renal) | growth (SF-268 CNS) | growth (SF-295 CNS) | growth (SF-539 CNS) | growth (UACC-257 melanoma) | growth (M14 melanoma)
Cn1cccc1/C=C1/SC(=S)N(CCc2ccc(O)cc2)C1=O | 79.5% | 87.3% | 56.3% | 33.6% | 88.3% | 47.8% | 61.5% | 64.4% | 103% | 82.3% | 18.6% | 36.7% | 59.1% | 76.6% | 74% | 37.6% | 43.6% | 74.1% | 19.9%
Brc1ccc2[nH]cc(-c3nc(-c4c[nH]c5ncccc45)cs3)c2c1 | 47% | 42% | 56.6% | 15.7% | 47.9% | 25% | 22.9% | 10.4% | 18.5% | 39.8% | 4.74% (active) |  | 24.9% | 21.8% | 59% | 5.5% (active) | 50.9% | -6.38% (active) | 8.64% (active)
O=S(=O)(NCCNc1cc(-c2cn(-c3ccccc3)nc2-c2cccc(O)c2)ccn1)c1ccc(Br)cc1 | 39.4% | 50.8% | 40.4% | 26% | 33.3% | 31.9% | 27.2% | 2.12% (active) | -64% (active) | 52.2% | 3.66% (active) | 43.2% | 4.31% (active) | 40.1% | 36.1% | 7.27% (active) | 46.2% |  | 20.3%
Cc1ccc(S(=O)(=O)Nc2ccc(-c3cc(-c4cccc(F)c4)c(C#N)c(=O)[nH]3)cc2)cc1 | 87.7% | 90% | 92.3% | 98.2% | 72.9% | 87.2% | 68.2% | 102% |  | 84% | 54.9% | 92.6% | 87.4% | 83.1% | 74.2% | 87.9% | 90.1% | 103% | 81.3%
CC[C@H](CC[C@@H](C)[C@H]1CC[C@H]2[C@@H]3/C(=C/c4cccnc4)C(=O)C4=CC(=O)CC[C@]4(C)[C@H]3CC[C@]12C)C(C)C | 69.3% | 98.4% | 99.2% | 98.5% | 81.6% | 91% | 54.4% | 105% | 113% | 103% | 76.4% | 97.6% | 95.2% | 91.2% | 103% | 86.5% | 105% | 87.8% | 88%
Nc1nc2c(c(=O)[nH]1)C(c1ccc3c(c1)OCO3)C=C(C(=O)O)N2 (stereo not given) | 109% | 114% | 115% | 110% | 117% |  | 99.2% | 98.3% | 119% | 112% | 99.7% | 101% | 121% | 120% | 112% | 94.2% | 101% | 97% | 112%
COC(=O)[C@]12CC[C@@H](C)[C@H](C)[C@@H]1C1=CC[C@@H]3[C@@]4(C)C[C@@H](OC(C)=O)[C@H](O)[C@@](C)(COC(C)=O)[C@@H]4[C@H](O)C[C@@]3(C)[C@]1(C)CC2 | -83.3% (active) | -92.6% (active) | -84% (active) | -86.9% (active) | -67.4% (active) | -81.6% (active) | -86.2% (active) | -81.9% (active) | -81.3% (active) | -91.9% (active) | -10.7% (active) | -70.5% (active) | -68% (active) | -79.2% (active) | -71.9% (active) | -91.8% (active) | -85.1% (active) |  | -73.3% (active)
O=[N+]([O-])c1cccc(/C=N\Nc2ccccc2)c1 | 88.5% | 81.1% | 84% | 77.1% | 66% | 54.9% | 67.4% | 74.4% | 85.4% | 80.2% | 16.6% |  | 55.7% | 101% | 62.5% | 49.2% | 96.7% | 95.3% | 33.7%
CC(C)=CCC/C(C)=C/CC/C(C)=C/CSC[C@H](NC(=O)CCCCCN1CCN(C)CC1)C(=O)NC1CCCCCC1 | 58.1% | 88.7% | 91.7% | 2.84% (active) | 32.6% | 59.8% | 64.2% | 75.9% | -71% (active) | 53% | -17.4% (active) | -13.7% (active) | -89.1% (active) | 80.3% | 75.1% |  | 82.9% | 76.2% | 83.7%
COc1ccccc1CNc1nc(N)nc2[nH]c3ccc(O)cc3c12 | 57.8% | 61.5% | 37% | 18.3% | 34.1% | 18.7% | 40.6% | 83.2% | 33.6% | 91% | 11.1% | 53.6% | 26.8% | 78% | 64.7% | 49.6% | 45.5% |  | 10.5%
COc1ccc(-c2n/c(=C\c3c(O)[nH]c4ccc(OC)cc34)cc3c2=Nc2ccccc2-3)cc1 | -7.74% (active) | 97.8% | 83.4% | -32.2% (active) | 72.1% | 76% | 19.3% | -82.3% (active) | 88.9% | -2.21% (active) | -32.8% (active) |  | 39% |  | -33.3% (active) |  | -48% (active) | 83.6% | -40.5% (active)
O=C1c2ccccc2C(=Cc2ccccc2)c2ccccc21 | 2.92% (active) | 66.8% | 21.3% | -6.75% (active) | 51.7% | -25.4% (active) | 19.8% | -15.9% (active) | -21.1% (active) | -21.3% (active) | 8.16% (active) | 41.6% | -20.7% (active) | -1.26% (active) | 10.6% |  | -26.2% (active) | 15.7% | -20.5% (active)
Cc1cc(Cl)nc(N(CCNc2ccnc3cc(Cl)ccc23)Cc2ccco2)n1 | 45.6% | 70.6% | 25.6% | 31.7% | 57% |  | 60.6% | -9.46% (active) | 50.9% | 52.2% | 16.2% | 81.3% | 19.3% | -15.7% (active) | 66.7% | 59.4% | -41.6% (active) | 115% | 55.3%
Cc1cc2nc3c4cc(N)ccc4n(CCN(C)C)c3nc2cc1C | 6.58% (active) | 7.13% (active) | 19% | 0.661% (active) | 37.6% | 13.2% | 5.34% (active) | 26.2% | -18.5% (active) | 12.6% | 5.75% (active) | -16.6% (active) | 7.84% (active) | 15.3% | 29.7% | 1.26% (active) | 10.5% | 11.9% | 7.08% (active)
COc1ccc(NC(=S)N/N=C/c2ccccc2SSCCC(=O)OC[C@H]2O[C@H](O)[C@H](O)[C@@H](O)[C@@H]2O)cc1 | 67.2% | 52.5% | 45.8% | 26.6% | 104% | 58.4% | 55.1% | 89.7% | 100% | 83.9% | 51.6% | 72.7% | 71.1% | 104% | 61.1% | 59.1% | 91.7% | 98.4% | 47.8%
C=C(C)[C@@H]1CC[C@]2(C(=O)O)CC[C@]3(C)[C@H](CC[C@@H]4[C@@]5(C)C/C(=C/c6cccc(I)c6)C(=O)C(C)(C)[C@@H]5CC[C@]43C)[C@@H]12 | 20.3% | 37.2% | 21.8% | 11.8% | 16% | 10% | 17.2% | 25% | 28% | 28.7% | 12.5% | 53.3% | 56% | 51.9% | 25.5% | 26.7% | 48.3% | 20.7% | 30.3%
O=C(Nc1ccc(/C=C2\SC(=O)N(Cc3ccc(OC(F)(F)F)cc3)C2=O)cc1)c1ccc(Cl)c([N+](=O)[O-])c1 | 80.8% | 42.7% | 57.8% | 94.6% | 86.4% | 83% | 85% | 99.6% | 55.1% | 72.7% | 46.4% | 98.4% | 53.2% | 83.5% | 62.7% | 96.1% | 77.2% | 80.1% | 104%
CCCCC[C@H]1C/C=C2/C(=O)C=C[C@@H]2C/C=C\CCCC(=O)O[C@@H](CCCCC)C/C=C2/C(=O)C=C[C@@H]2C/C=C\CCCC(=O)O1 | -72.7% (active) | -85.7% (active) | -74.4% (active) | -54.7% (active) | -68.8% (active) |  | -43.5% (active) | -86.8% (active) | -81.7% (active) | -93.1% (active) | -45.3% (active) | -78.4% (active) | -50.1% (active) | -92.4% (active) | -78.7% (active) | -45% (active) | -89.5% (active) | -61.7% (active) | -82.8% (active)
CN(C)c1ccc(-c2ccc(-c3ccc(C(=N)N)c(F)c3)s2)cc1 | -67.1% (active) | 0.0772% (active) | -75.2% (active) | -77.5% (active) | -79.4% (active) | -61.4% (active) | -83.2% (active) | -93.7% (active) | -74.7% (active) | -93.7% (active) | -34.3% (active) | 71.3% | -78.4% (active) | -83.2% (active) | -56.9% (active) | -88.1% (active) | -93% (active) | 111% | 97.5%
CCOC(=O)N1CCN(CCCCOc2ccc(C(C)(C)CC)cc2)CC1 | 89.4% | 113% | 100% | 105% | 86.3% | 77.8% | 95.7% | 99.7% | 105% | 104% | 68.1% | 92.3% | 102% | 111% | 105% | 98.4% | 104% | 94% | 87.9%
CC(=O)c1c(C)[nH]c(-c2nc3ccc(N4CCN(C)CC4)cc3[nH]2)c1-c1ccc2c(c1)OCCO2 | 50.1% | 45.8% | 33.7% | 62.7% | 39% | 48.7% | 44% | 40.9% | 12.7% | 74.3% | 31.2% | 33.7% | 36% | 49.2% | 68.8% | 44.4% | 41.7% | 48.2% | 40.1%

From PubChem BioAssay (NCI)
